Shown are actives, neighbours in structure and some others; about 1.6% of the full set was active somewhere.
KCNQ2 pot = potentiators of rat KCNQ2 potassium channel | Potassium voltage-gated channel subfamily KQT member 2 (Rattus norvegicus), O88943 | 0.54% of 310,000 active | CHO-K1 KCNQ2, FluxOR thallium flux fluorescence; active compounds read high | B-score at 10 µM;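 active = fluorescence ratio B-score at least 3 SD of library B-scores, with initial fluorescence B-score within 3 of them, cut at about 5.3 in these data; same plate scores as AID 2156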;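 note: B-score of peak minus minimum over baseline fluorescence ratio after K+ and Tl+ stimulus; positive B-score means potentiation of KCNQ2 with more thallium influx and brighter signal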
Target sequence (O88943 whole entry, looked up): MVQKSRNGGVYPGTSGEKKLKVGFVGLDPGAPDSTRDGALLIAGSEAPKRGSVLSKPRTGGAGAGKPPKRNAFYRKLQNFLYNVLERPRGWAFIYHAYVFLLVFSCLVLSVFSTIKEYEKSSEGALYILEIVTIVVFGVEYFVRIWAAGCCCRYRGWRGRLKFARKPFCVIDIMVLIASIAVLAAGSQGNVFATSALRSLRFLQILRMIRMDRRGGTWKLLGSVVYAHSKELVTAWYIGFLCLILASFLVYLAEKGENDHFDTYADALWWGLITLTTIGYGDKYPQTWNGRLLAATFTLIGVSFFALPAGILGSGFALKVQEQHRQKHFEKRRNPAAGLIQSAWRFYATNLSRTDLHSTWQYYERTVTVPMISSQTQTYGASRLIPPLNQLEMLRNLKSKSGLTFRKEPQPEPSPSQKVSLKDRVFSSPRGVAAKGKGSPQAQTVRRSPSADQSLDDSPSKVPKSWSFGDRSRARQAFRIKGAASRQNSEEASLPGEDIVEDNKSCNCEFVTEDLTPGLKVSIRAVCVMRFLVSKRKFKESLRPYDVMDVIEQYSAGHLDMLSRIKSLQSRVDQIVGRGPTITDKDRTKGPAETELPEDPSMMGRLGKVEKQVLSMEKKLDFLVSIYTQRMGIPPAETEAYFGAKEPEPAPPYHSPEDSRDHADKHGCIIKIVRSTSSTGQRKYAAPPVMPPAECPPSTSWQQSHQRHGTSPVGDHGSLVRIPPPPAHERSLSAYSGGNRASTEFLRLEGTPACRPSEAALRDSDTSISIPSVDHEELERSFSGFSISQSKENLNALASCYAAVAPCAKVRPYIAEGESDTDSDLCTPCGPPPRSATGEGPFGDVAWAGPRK
KCNQ2 block = rat KCNQ2 potassium channel inhibitors, primary screen, cell-based, CHO-K1, FluxOR thallium flux, B-score; Potassium voltage-gated channel subfamily KQT member 2 (Rattus norvegicus), O88943; 20 min; active compounds read low; B-score at 10 µM; 1.1% of 310,000 active;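 active = fluorescence ratio B-score at most minus 3 library SDs, with starting brightness B-score within 2 library SDs, cut at about -5.5 in these data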
KCNQ2 block conf = rat KCNQ2 potassium channel inhibitors, confirmation, cell-based, thallium flux. shares compounds with KCNQ2 block. KCNQ2-expressing cells, inhibition; active compounds read low. activity change, negative = inhibition, % at 10 µM. 57% of 1,000 active
KCNQ1 spec = human KCNQ1 channel inhibition, counter-screen for KCNQ2 inhibitor project, cell-based, FluxOR thallium flux; 15% of 1,000 active; KCNQ1-expressing cells, FluxOR thallium flux fluorescence; active compounds read low; activity change, negative = inhibition, % at 10 µM; shares compounds with KCNQ2 block;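 active = activity change at least 3 SD of negative controls below their mean in both duplicate wells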;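 note: CHO cells stably transfected with KCNQ1 and depolarized by potassium stimulus; peak minus minimum fluorescence over baseline after thallium addition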
CHO Tl ctr = thallium flux change in parental CHO cells, counter-screen for KCNQ2 inhibitor project | shares compounds with KCNQ2 block | active compounds read low | activity change, % at 10 µM | 14% of 1,000 active
KCNQ2 patch conf = rat KCNQ2 channel inhibitors, confirmation, cell-based, automated patch clamp, single concentration. shares compounds with KCNQ2 block. KCNQ2-expressing cells, automated patch clamp current. calls only at 10 µM. 49% of 550 active
Numbers stand for hits. Unless noted, the rule behind the calls is not given here.

How did CCOc1ccccc1OCC(=O)N/N=C(\C)Cc1ccc(OC)cc1 do in these assays?
KCNQ2 pot: inactive; KCNQ2 block: inactive

Results for COc1cccc(/C=C2\SC(=S)N(N3CCOCC3)C2=O)c1OC ?
KCNQ2 pot: inactive; KCNQ2 block: -8.59; KCNQ2 block conf: -34.5%; KCNQ1 spec: inactive; CHO Tl ctr: inactive; KCNQ2 patch conf: inactive

Results for Cc1ccc(Sc2ccc(NC(=O)c3ccc(S(C)(=O)=O)cc3Cl)cc2)cc1 ?
KCNQ2 pot: inactive; KCNQ2 block: -8.76; KCNQ2 block conf: inactive; KCNQ1 spec: inactive; CHO Tl ctr: inactive

How did C=CCSc1nc2c(c(C3CC=CCC3)c1C#N)CCC2 (stereo not given) do in these assays?
KCNQ2 pot: inactive; KCNQ2 block: -12; KCNQ2 block conf: -32%; KCNQ1 spec: -31%; CHO Tl ctr: -22%; KCNQ2 patch conf: inactive

How did CCN(c1ccccc1)S(=O)(=O)c1cccc(C(=O)NCc2ccccn2)c1 do in these assays?
KCNQ2 block: inactive

Results for CC1CCCCN1C(=O)c1ccc(CS(=O)(=O)Cc2ccccc2)cc1 (stereo not given) ?
KCNQ2 pot: inactive; KCNQ2 block: inactive

Results for Cc1cnc(NC(=O)C2CC=CCC2)s1 (stereo not given) ?
KCNQ2 block: inactive

What do the screens show for `COc1ccc(CCNC(=O)c2coc3ccccc3c2=O)cc1`?
KCNQ2 pot: inactive; KCNQ2 block: inactive

How did O=C(Nc1ncc2c(n1)-c1ccccc1CC2)c1ccc(F)cc1 do in these assays?
KCNQ2 pot: inactive; KCNQ2 block: inactive

What do the screens show for `CCN(CC)CC#CCC(OC)(c1ccccc1)c1ccccc1`?
KCNQ2 pot: inactive; KCNQ2 block: inactive

What do the screens show for `CC(O)CNCCCOc1cccc(C(F)(F)F)c1` (stereo not given)?
KCNQ2 pot: inactive; KCNQ2 block: inactive

Results for CC1(C)CC(=O)C(C=NCC2CCN(C(=S)Nc3cccc(Cl)c3)CC2)=C(O)C1 ?
KCNQ2 pot: inactive; KCNQ2 block: inactive

How did CCOC(=O)C1CCN(C(=O)CCc2ccc(S(=O)(=O)NCC(C)C)cc2)CC1 do in these assays?
KCNQ2 pot: inactive; KCNQ2 block: inactive

Results for CSCCC(NC(=O)c1ccc(Cl)cc1)C(=O)OCC(=O)Nc1cc(Cl)ccc1C (stereo not given) ?
KCNQ2 pot: inactive; KCNQ2 block: -6.8; KCNQ2 block conf: -26%; KCNQ1 spec: inactive; CHO Tl ctr: inactive; KCNQ2 patch conf: active

How did O=C(c1ccccc1)c1nc2ccccc2n(CCCn2c(=O)c(C(=O)c3ccccc3)nc3ccccc32)c1=O do in these assays?
KCNQ2 pot: inactive; KCNQ2 block: -9; KCNQ2 block conf: inactive; KCNQ1 spec: inactive; CHO Tl ctr: inactive

How did COc1cccc(Oc2ccc(C(F)(F)F)cc2NC(=O)C2=COCCO2)c1 do in these assays?
KCNQ2 pot: inactive; KCNQ2 block: -7.5; KCNQ2 block conf: inactive; KCNQ1 spec: inactive; CHO Tl ctr: inactive

Results for Cc1ccccc1C(=O)Nc1ccccc1NC(=O)c1ccccc1Br ?
KCNQ2 block: inactive

What do the screens show for `COc1ccc([N+](=O)[O-])c(S(=O)(=O)c2ccc(Cl)cc2)n1`?
KCNQ2 pot: inactive; KCNQ2 block: -9.9; KCNQ2 block conf: -32.0%; KCNQ1 spec: -28.5%; CHO Tl ctr: -22.5%; KCNQ2 patch conf: active

What do the screens show for `CC1=CC(C)(C)n2c(O)c(N=NC(N)=S)c3c(C)ccc1c32`?
KCNQ2 pot: inactive; KCNQ2 block: inactive

What do the screens show for `CCCN(CCC)C(=O)C1CCCN(S(=O)(=O)c2ccc3c(c2)oc(=O)n3C)C1` (stereo not given)?
KCNQ2 block: inactive

What do the screens show for `Cc1ccc([N+](=O)[O-])c(OCCCN2CCC(Cc3ccccc3)CC2)c1`?
KCNQ2 block: inactive

What do the screens show for `Cc1noc(C)c1CSc1nc2ccccc2c(=O)n1-c1ccc(F)cc1F`?
KCNQ2 pot: inactive; KCNQ2 block: -7.3; KCNQ2 block conf: -20%; KCNQ1 spec: inactive; CHO Tl ctr: inactive; KCNQ2 patch conf: active

What do the screens show for `C=CSc1sc(Cl)c(N2CCOCC2)c1[N+](=O)[O-]`?
KCNQ2 block: inactive
